Shown are actives, neighbours in structure and some others; about 1.9% of the full set was active somewhere.
m-calpain inh = blocks pig calpain II enzyme activity. 0.37% of 220,000 active. inhibition, % at 16 µM. purified calpain II, fluorogenic peptide substrate, 30 min;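 active = inhibition above about 50%, limit read from the data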
PGE2 EP2 inh = inhibitors of human EP2 prostaglandin E2 receptor. P43116. C6 glioma cells expressing human EP2, cAMP TR-FRET; cells stimulated with saturating PGE2. inhibition, % at 25 µM. 0.52% of 260,000 active;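 active = percent inhibition above 40 after rounding to a whole number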;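 note: rat C6 glioma host cells with rolipram phosphodiesterase inhibitor present; the protocol text gives 20 µM as final concentration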
EP2 modulator = EP2 receptor (human) modulation; 0.83% of 260,000 active; AID 940; induction, % at 25 µM; EP2-expressing cells, cAMP HTRF FRET, PGE2 co-stimulation;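 active = compounds whose cAMP rise, as percent of the full-agonist control response, exceeds 60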;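 note: rat C6 glioma line stably carrying human EP2 under a CMV promoter; the protocol text gives 20 µM as final concentration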
Furin inh = blocks human furin protease activity; purified furin, fluorogenic substrate cleavage; inhibition, % at 20 µM or 30 µM; 0.061% of 220,000 active; AID 463115; in the data active = inhibition above about 25%
Target sequence (P09958 108-714 limits assumed): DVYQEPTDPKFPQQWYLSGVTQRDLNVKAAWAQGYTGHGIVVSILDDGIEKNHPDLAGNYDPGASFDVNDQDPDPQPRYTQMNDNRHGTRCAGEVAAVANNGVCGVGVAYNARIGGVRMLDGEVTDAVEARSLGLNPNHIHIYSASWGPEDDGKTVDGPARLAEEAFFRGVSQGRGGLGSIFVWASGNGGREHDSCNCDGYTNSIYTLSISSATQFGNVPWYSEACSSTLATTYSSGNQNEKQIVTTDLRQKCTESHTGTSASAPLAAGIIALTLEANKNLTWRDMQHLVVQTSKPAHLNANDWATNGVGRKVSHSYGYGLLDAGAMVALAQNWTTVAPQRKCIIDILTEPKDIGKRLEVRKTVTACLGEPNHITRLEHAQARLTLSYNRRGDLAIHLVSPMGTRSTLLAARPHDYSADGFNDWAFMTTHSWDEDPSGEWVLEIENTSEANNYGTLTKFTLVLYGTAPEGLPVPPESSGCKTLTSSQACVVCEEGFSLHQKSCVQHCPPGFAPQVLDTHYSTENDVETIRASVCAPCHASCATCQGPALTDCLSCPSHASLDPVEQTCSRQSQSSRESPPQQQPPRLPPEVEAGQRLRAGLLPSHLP
HMGR II inh = blocks class II HMG-CoA reductase of Enterococcus faecalis | inhibition, % at 10 µM | AID 1066 | purified E. faecalis HMGR, NADPH absorbance 340 nm kinetic | 0.41% of 190,000 active;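 active = inhibition above a set limit, the median over all tested compounds plus 3 SD, cut at about 9.5% in these data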;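 note: enzyme runs in reverse so mevalonate oxidation gives rising NADPH absorbance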
Numbers stand for hits; i = inactive; nt = no result given; ! = not active in a repeat.

SMILES	m-calpain inh	PGE2 EP2 inh	EP2 modulator	Furin inh	HMGR II inh
Cc1ccc(N2CCCn3c2cc(C)c(C#N)c3=O)cc1C	i	i	i	i	9.8
Cc1ccc2cc(CN(Cc3nnnn3Cc3ccc(F)cc3)CC3CCCO3)c(=O)[nH]c2c1C (stereo not drawn)	nt	i	i	nt	nt
CCCOC(=O)C(C)Nc1n[nH]c(=S)[nH]c1=O (stereo not drawn)	nt	86.5	i	nt	nt
COc1ccc(S(=O)(=O)NCCC(=O)NCc2ccc(F)cc2)cc1	i	i	i	28.9	i
CCCCC[C@H](O)/C=C/[C@@H]1[C@@H](C/C=C\CCCC(=O)O)[C@@H](O)C[C@H]1O	i	i	102	i	i
CCOC(=O)Nc1cccc(C(=O)O)c1	i	i	i	i	i
CCc1cc2ccc(OC)cc2nc1SCC(=O)Nc1ccc2c(c1)OCO2	nt	i	76	nt	nt
O=C(CN1C(=O)CSC1=O)Nc1cccc(Cl)c1	nt	i	i	nt	nt
Cc1cc(C)c(S(=O)(=O)c2ccccc2)c(N(C)C)n1	i	i	i	i	i
Cc1ccccc1OCC(O)CN(Cc1ccccc1O)C1CCCCC1 (stereo not drawn)	i	i	i	i	i
Cc1ccc(CN(CCCN2CCOCC2)Cc2sccc2C)s1	nt	i	i	nt	nt
COc1cccc(N2CC(=O)N(c3cccc(OC)c3)CC2=O)c1	i	i	i	i	9.7
C[C@H](NCCN(C)C)[C@@H]1CC[C@@H]2[C@H]3CCc4cc(O)ccc4[C@@H]3CC[C@]21C	nt	53	i	nt	nt
Cc1ccc2[nH]c(=O)c(CN(Cc3ccco3)C(=O)C3CC3)cc2c1	nt	i	i	nt	nt
O=S(=O)(O)[C@@H](c1ccccc1)[C@@H](O)c1ccccc1	nt	i	i	nt	nt
CN1CCN(CCc2nc3cc(NC(=O)c4ccco4)ccc3n2C)CC1	53.6	i	i	i	nt
CCC1c2cccn2CCN1Cc1cn[nH]c1-c1cccc(OC)c1 (stereo not drawn)	nt	i	i	nt	nt
CS(=O)(=O)N1CC=C[C@H]1C(=O)NCc1ccc(F)cc1	nt	nt	i	nt	nt
CCCC(=O)Nc1cccc(Oc2nc(C)cc(C)c2C#N)c1	i	i	i	37	i
C/C(CCN1CCCCc2nc(C)c(C)cc21)=N\O[C@@H](C)c1cn([C@H](CO)Cc2ccccc2)nn1	i	i	i	i	i
CC1CN(c2nc3ccccn3c(=O)c2/C=C(\C#N)S(=O)(=O)c2ccccc2)CC(C)O1 (stereo not drawn)	i	i	i	31	i
CCN(CC)CCCOc1nc(C)nc2c1oc1ccccc12	i	i	i	i	i
CCc1cc2ccccc2nc1SCC(=O)Nc1ccccc1N1CCOCC1	nt	i	i	nt	nt
O=S(=O)(O)c1ccc(N=Nc2ccc3c(S(=O)(=O)O)cccc3c2O)c2ccccc12	nt	56	i	nt	nt
CC(C)Cn1c(N)c(C(=O)COC(=O)c2cccc(Cl)c2)c(=O)n(C)c1=O	77	i	i	i	i
SMILES	m-calpain inh	PGE2 EP2 inh	EP2 modulator	Furin inh	HMGR II inh
COc1ccc(C2C(C(C)=O)=C(O)C(=O)N2CCc2c[nH]c3ccccc23)c(OC)c1 (stereo not drawn)	nt	i	i	nt	nt
O=S1(=O)CC=C(CSC(=S)NC2CCS(=O)(=O)C2)C1 (stereo not drawn)	i	i	i	i	14.9
O=C1OC(c2cccs2)=N/C1=C/c1ccc(-c2cccc(C(=O)O)c2)o1	i	i	i	i	16
O=C(COc1ccc(F)cc1)NN1C(=O)CSC1=S	52	i	i	i	i
O=C(c1cccs1)N1N=C(c2ccccc2)CC1c1ccccc1 (stereo not drawn)	i	i	63.2	i	i
Cc1cc2ccc(C)c(C)c2nc1SCC(N)=O	nt	i	i	nt	nt
CC1CCN(C(=O)CN2C(=O)N3CCN=C3c3ccccc32)CC1	nt	i	i	nt	nt
CCSc1ccccc1C(=O)N1CCCC1	i	i	i	i	i
CCc1cc2c(=O)n(-c3ccccc3)c(=S)[nH]c2s1	i	i	i	i	i
CC(C)Cn1c(-c2ccc(Br)cc2)c[nH]c1=S	75	i	i	i	i
O=C(O)C(Cc1ccccc1)N1C(=O)/C(=C/c2cccc3ccccc23)SC1=S (stereo not drawn)	56.3	i	i	i	i

Screening data (PubChem BioAssay)
